Measured values: PubChem BioAssay AID720518 (National Center for Advancing Translational Sciences (NCATS), 2013)
Inconclusive results are not listed. Activity calls are given as the source filed them. Calls follow the shape of the full dose curve.

Test: qHTS for Inhibitors of Cell Surface uPA Generation: Wild-type Protective Antigen (WT-PrAg) Counterscreen for Cherry-picked Compounds; also: 0% is about no effect
Conditions: cells, WT protective antigen toxicity counterscreen; series mostly up to 115 µM; activity (protection): at the top concentration

Structure (SMILES) | activity (protection)
COc1ccc(C(=O)NCCCN2CCOCC2)cc1 | -0.755% (inactive)
O=C(CSc1ccc(Cl)cc1)N1CCCC1 | -1.93% (inactive)
CCN(CC)S(=O)(=O)c1ccc(C(=O)Nc2nnc(COC)o2)cc1 | -0.774% (inactive)
CCOc1cc(/C=N/Nc2cc(C)nc3ccc(C)cc23)ccc1O | -0.441% (inactive)
N#CCC(=O)N/N=C/c1ccc(OCC(=O)Nc2ccc(F)cc2)cc1 | 1.33% (inactive)
O=C(NCCOc1ccc(F)cc1)C1CCN(S(=O)(=O)c2ccccc2)CC1 | -0.928% (inactive)
COc1cc(OC)cc(C(=O)NC(C(=O)Nc2ccc3c(c2)CCC3)C(C)C)c1 (centres undefined) | 0.968% (inactive)
Cc1cnc(C(=O)OCC(=O)Nc2ccc3c(c2)OCCO3)cn1 | 0.158% (inactive)
O=C(OCC(=O)N1CCOCC1)c1c(Cl)ccc(Cl)c1Cl | -0.419% (inactive)
O=c1ccc(S(=O)(=O)N2CCCC2)c[nH]1 | -0.609% (inactive)
c1csc(CN2CCOCC2)c1 | 1.05% (inactive)
Fc1ccc(CNc2ccccn2)cc1 | -1.09% (inactive)
COC(=O)[C@]1(Cc2ccccc2)N[C@H](CN(C)C(=O)c2ccccc2)[C@@H]2C(=O)N(Cc3ccccc3)C(=O)[C@@H]21 | 1.64% (inactive)
Cc1cccc(CCNC(=O)Cc2ccc(NC3=NC4CS(=O)(=O)CC4S3)cc2)c1 (centres undefined) | 0.911% (inactive)
C[C@@H](CSc1ccccc1)CN1CC[C@H](O)CCC1=O | 0.0232% (inactive)
OCC1CCCCN1CC(O)COC(c1ccc(F)cc1)c1ccc(F)cc1 (centres undefined) | 0.726% (inactive)
Cn1c(SCC(=O)NCCc2ccccc2)ncc(C(=O)Nc2ccc(F)cc2)c1=O | 0.399% (inactive)
CC(=O)Nc1ccc(OS(=O)(=O)c2c(C)cc(C)cc2C)cc1 | -2.07% (inactive)
Cc1nc([N+](=O)[O-])cn1CCCCN1C(=O)c2ccccc2C1=O | -0.525% (inactive)
